From PubChem BioAssay AID1159580 (chemical genetic matrix, 2015)
The campaign covered roughly 5,500 compounds. About 2,000 (36%) were called active. Roughly 18% stayed inconclusive and do not appear here. Cut-off read from the data, not from the text of the source: active = normalized growth mostly below about 0.91 (no sharp cut-off); inconclusive = no clear call, values can overlap the other calls; inactive = mostly above about 0.92. The list shows a part of the results.

Experiment: chemical genetic growth profiling, strain panel (AID 1159580);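 note: tested at 20 µM; growth read once vehicle control cultures reached saturation at 30 °C; 1 = growth at the plate median or of vehicle wells; lower values mean less growth of the strain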
Conditions: growth OD

Measured: normalized growth

CC(=O)Oc1ccccc1C(=O)Oc1ccccc1C(=O)O
inactive: S. cerevisiae deletion strains, locus YJR075W, strain HOC1, stronger effect = lower value 1.02 | S. cerevisiae deletion strains, locus YKL009W, strain mrt4, stronger effect = lower value 0.981 | S. cerevisiae deletion strains, locus YKL068W, stronger effect = lower value 0.985 | S. cerevisiae deletion strains, locus YKL085W, strain MDH1 (second series), stronger effect = lower value 0.998 | S. cerevisiae deletion strains, locus YKL085W, strain MDH1, stronger effect = lower value 0.998 | S. cerevisiae deletion strains, locus YKL160W, strain elf1, stronger effect = lower value 0.999 | S. cerevisiae deletion strains, locus YKL190W, strain CNB1, stronger effect = lower value 1 | S. cerevisiae deletion strains, locus YKR001C, strain vps1, stronger effect = lower value 0.979 | S. cerevisiae deletion strains, locus YKR026C, strain gcn3, stronger effect = lower value 1.01 | S. cerevisiae deletion strains, locus YKR091W, strain srl3, stronger effect = lower value 1 | S. cerevisiae deletion strains, locus YLL001W, strain dnm1, stronger effect = lower value 1 | S. cerevisiae deletion strains, locus YLL026W, stronger effect = lower value 1.01 | S. cerevisiae deletion strains, locus YLL041C, strain sdh2, stronger effect = lower value 1 | S. cerevisiae deletion strains, locus YLR027C, strain aat2, stronger effect = lower value 1.01 | S. cerevisiae deletion strains, locus YLR039C, strain RIC1, stronger effect = lower value 0.983 | S. cerevisiae deletion strains, locus YLR058C, strain SHM2, stronger effect = lower value 0.995 | S. cerevisiae deletion strains, locus YLR102C, strain apc9, stronger effect = lower value 0.976 | S. cerevisiae deletion strains, locus YLR113W, strain HOG1, stronger effect = lower value 0.977 | S. cerevisiae deletion strains, locus YLR221C, strain rsa3, stronger effect = lower value 0.998 | S. cerevisiae deletion strains, locus YLR258W, strain gsy2, stronger effect = lower value 0.994 | S. cerevisiae deletion strains, locus YLR262C, strain YPT6 (second series), stronger effect = lower value 1 | S. cerevisiae deletion strains, locus YLR262C, strain YPT6, stronger effect = lower value 0.969 | S. cerevisiae deletion strains, locus YLR268W, strain sec22, stronger effect = lower value 1 | S. cerevisiae deletion strains, locus YLR320W, strain mms22, stronger effect = lower value 0.998 | S. cerevisiae deletion strains, locus YLR330W, strain CHS5, stronger effect = lower value 0.992 | S. cerevisiae deletion strains, locus YLR342W, strain FKS1 (second series), stronger effect = lower value 0.99 | S. cerevisiae deletion strains, locus YLR342W, strain FKS1, stronger effect = lower value 1 | S. cerevisiae deletion strains, locus YLR357W, strain rsc2, stronger effect = lower value 1.01 | S. cerevisiae deletion strains, locus YLR370C, strain arc18, stronger effect = lower value 1 | S. cerevisiae deletion strains, locus YLR371W, strain rom2, stronger effect = lower value 0.975 | S. cerevisiae deletion strains, locus YLR384C, strain iki3, stronger effect = lower value 0.995 | S. cerevisiae deletion strains, locus YLR418C, strain cdc73, stronger effect = lower value 0.997 | S. cerevisiae deletion strains, locus YML016C, strain PPZ1, stronger effect = lower value 0.996 | S. cerevisiae deletion strains, locus YML032C, strain rad52, stronger effect = lower value 0.983 | S. cerevisiae deletion strains, locus YML120C, strain ndi1, stronger effect = lower value 1.01 | S. cerevisiae deletion strains, locus YML124C, strain tub3, stronger effect = lower value 0.992 | S. cerevisiae deletion strains, locus YMR058W, strain fet3, stronger effect = lower value 1.01 | S. cerevisiae deletion strains, locus YMR078C, strain ctf18, stronger effect = lower value 0.984 | S. cerevisiae deletion strains, locus YMR125W, strain sto1, stronger effect = lower value 0.986 | S. cerevisiae deletion strains, locus YMR129W, stronger effect = lower value 0.997 | S. cerevisiae deletion strains, locus YMR205C, strain PFK2, stronger effect = lower value 0.998 | S. cerevisiae deletion strains, locus YMR223W, strain ubp8, stronger effect = lower value 0.969 | S. cerevisiae deletion strains, locus YMR231W, strain pep5, stronger effect = lower value 0.996 | S. cerevisiae deletion strains, locus YMR263W, strain SAP30, stronger effect = lower value 1.01 | S. cerevisiae deletion strains, locus YMR307W, strain GAS1, stronger effect = lower value 0.995 | S. cerevisiae deletion strains, locus YNL067W, strain RPL9B, stronger effect = lower value 1.01 | S. cerevisiae deletion strains, locus YNL071W, strain lat1, stronger effect = lower value 1.01 | S. cerevisiae deletion strains, locus YNL128W, strain TEP1, stronger effect = lower value 1 | S. cerevisiae deletion strains, locus YNL153C, strain GIM3, stronger effect = lower value 1.01 | S. cerevisiae deletion strains, locus YNL183C, strain NPR1, stronger effect = lower value 0.921 | S. cerevisiae deletion strains, locus YNL209W, strain ssb2, stronger effect = lower value 1.01 | S. cerevisiae deletion strains, locus YNL233W, strain BNI4, stronger effect = lower value 0.999 | S. cerevisiae deletion strains, locus YNL248C, strain rpa49, stronger effect = lower value 0.925 | S. cerevisiae deletion strains, locus YNL250W, strain rad50, stronger effect = lower value 0.974 | S. cerevisiae deletion strains, locus YNL271C, strain bni1, stronger effect = lower value 0.971 | S. cerevisiae deletion strains, locus YNL298W, strain CLA4, stronger effect = lower value 0.979 | S. cerevisiae deletion strains, locus YNL307C, strain MCK1, stronger effect = lower value 0.983 | S. cerevisiae deletion strains, locus YNL322C, strain KRE1 (second series), stronger effect = lower value 0.998 | S. cerevisiae deletion strains, locus YNL322C, strain KRE1, stronger effect = lower value 1 | S. cerevisiae deletion strains, locus YNR049C, strain mso1, stronger effect = lower value 1.01 | S. cerevisiae deletion strains, locus YNR052C, strain pop2, stronger effect = lower value 0.975 | S. cerevisiae deletion strains, locus YOL006C, strain TOP1, stronger effect = lower value 1 | S. cerevisiae deletion strains, locus YOL012C, strain htz1 0.794 | S. cerevisiae deletion strains, locus YOL147C, strain pex11, stronger effect = lower value 0.991 | S. cerevisiae deletion strains, locus YOR001W, strain rrp6, stronger effect = lower value 0.972 | S. cerevisiae deletion strains, locus YOR061W, strain CKA2, stronger effect = lower value 0.995 | S. cerevisiae deletion strains, locus YOR069W, strain VPS5, stronger effect = lower value 0.992 | S. cerevisiae deletion strains, locus YOR070C, strain gyp1, stronger effect = lower value 1.02 | S. cerevisiae deletion strains, locus YOR080W, strain dia2, stronger effect = lower value 1 | S. cerevisiae deletion strains, locus YOR083W, strain WHI5, stronger effect = lower value 1.01 | S. cerevisiae deletion strains, locus YOR106W, strain vam3, stronger effect = lower value 1.01 | S. cerevisiae deletion strains, locus YOR136W, strain idh2, stronger effect = lower value 0.978 | S. cerevisiae deletion strains, locus YOR144C, strain elg1, stronger effect = lower value 0.991 | S. cerevisiae deletion strains, locus YOR184W, strain ser1, stronger effect = lower value 0.971 | S. cerevisiae deletion strains, locus YOR231W, strain MKK1, stronger effect = lower value 0.992 | S. cerevisiae deletion strains, locus YOR265W, strain rbl2, stronger effect = lower value 1.03 | S. cerevisiae deletion strains, locus YOR270C, strain vph1, stronger effect = lower value 1.01 | S. cerevisiae deletion strains, locus YOR290C, strain snf2, stronger effect = lower value 0.974 | S. cerevisiae deletion strains, locus YOR316C, strain cot1, stronger effect = lower value 0.978 | S. cerevisiae deletion strains, locus YPL051W, strain arl3, stronger effect = lower value 1.03 | S. cerevisiae deletion strains, locus YPL055C, strain LGE1, stronger effect = lower value 1.02 | S. cerevisiae deletion strains, locus YPL078C, strain atp4, stronger effect = lower value 0.998 | S. cerevisiae deletion strains, locus YPL106C, strain sse1, stronger effect = lower value 0.993 | S. cerevisiae deletion strains, locus YPL240C, strain hsp82, stronger effect = lower value 1.01 | S. cerevisiae deletion strains, locus YPL241C, strain CIN2, stronger effect = lower value 0.965 | S. cerevisiae deletion strains, locus YPL256C, strain CLN2, stronger effect = lower value 0.992 | S. cerevisiae deletion strains, locus YPR119W, strain clb2, stronger effect = lower value 0.991 | S. cerevisiae deletion strains, locus YPR141C, strain kar3, stronger effect = lower value 0.975 | S. cerevisiae deletion strains, locus YPR163C, strain tif3, stronger effect = lower value 0.987 | S. cerevisiae deletion strains, locus YPR167C, strain met16, stronger effect = lower value 0.988 | S. cerevisiae deletion strains, strain wtn01, stronger effect = lower value 0.998 | S. cerevisiae strains, strain wild type, stronger effect = lower value 0.998
